# Source: PubChem BioAssay (National Center for Advancing Translational Sciences (NCATS))
# Only some compounds are listed: those with a hit (about 2.1% of all), similar ones and a draw of the others.
# TDP43 rescue – rescues yeast growth from TDP-43 toxicity | Potency, µM (doses to about 46.1 µM), for inactives: at the highest dose growth rescue (activation), most hits filed as activators | 410,000 tested, 1.8% active | TDP-43 expressing yeast growth rescue, BacTiter-Glo, 24 h; further: % of control where 0% means no effect; nearly all actives have a fitted effect of over 50% in size
#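 Yeast expressing TDP-43 (pregrown in raffinose, seeded at OD600=0.02 in galactose medium) exposed to compounds 24 hr at 30 deg C. Growth read by BacTiter-Glo luminescence; rescue of toxicity appears as increased signal.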
# aSyn yeast inh – inhibitors of alpha-synuclein toxicity in yeast. Yeast expressing alpha-synuclein, growth rescue, BacTiter-Glo, 24 h. Potency, µM (top dose mostly 46.1 µM), inactives show at the top dose growth rescue (activation), hits mostly activators. 370,000 tested, 0.14% active; further: % of control where 0% means no effect; nearly all actives have a fitted effect of over 65% in size
#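 Galactose-induced alpha-syn yeast (OD600=0.02, raffinose-pregrown) + pinned cpd, 24 hr, 30 deg C; growth by BacTiter-Glo luminescence. Growth restoration scores as activation.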
# FUS suppressor – rescues growth of FUS-expressing yeast; S. cerevisiae FUS-expressing, growth rescue, OD600, 24 h; 390,000 tested, 0.24% active; Potency, µM (highest dose often 76.6 µM), actives largely listed as activators; AID 1347120;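 further: plate controls were DMSO vehicle for no effect and reference control for full effect; nearly all actives have a fitted effect of over 55% in size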
#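 Yeast FUS proteinopathy model; galactose-induced FUS (2%), starting OD 0.005. Cpds in dilution series, 24hr, 30C, 99% humidity. Abs 600 nm growth. Pos ctrl CP55940 (top 92uM final); neg ctrl DMSO.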
# Abeta yeast res – compounds reversing amyloid beta toxicity in yeast. Potency, µM (series often up to 46.1 µM), hits mostly activators. 410,000 tested, 0.063% active. AID 1347071. yeast expressing A-beta42, growth rescue, OD600, 48 h; response scale: 0% DMSO, 100% iron-clioquinol control; further: nearly all actives have a fitted effect of over 55% in size
#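 Yeast A-beta toxicity model in growth medium with pinned compounds, 48 h at 30 C; growth read as absorbance at 600 nm. Normalized to FeCl3/clioquinol equimolar mix (positive) and DMSO (negative).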
# Numbers without * were called inactive; i = inactive; ? = inconclusive; / = no result shown; [ ] = remark or other dose. The call rests on the fitted dose curve; in most records, active means well fitted curve in the direction sought with a large enough effect; inconclusive means small, poorly fitted or top-dose-only effect, or another doubt; inactive means no such curve, though single readings can be large; an effect the other way counts as inactive or inconclusive. Potency means the concentration at half of the fitted maximal effect.
SMILES,TDP43 rescue,aSyn yeast inh,FUS suppressor,Abeta yeast res
Cc1cccc(C(=O)O/N=C(\N)Cc2ccc([N+](=O)[O-])cc2)c1,-2%,-66%,i,i
CC(=O)c1ccc2c(c1)Cc1cc(C(C)=O)ccc1-2,-5%,0%,/,i
CC(C)(C)OC(=O)NCCc1nnc(SCc2ccc(Cl)cc2)o1,18µM*,10%,?,i
COc1ccc(/C=C/c2ccnc3ccccc23)c(OC)c1,/,-35%,/,/
O/N=C/c1ccn(-c2ccc(Br)cc2)c1,14µM*,-6%,i,i
Cc1ccc(S(=O)(=O)c2cc3c(=O)n4ccccc4nc3n(Cc3ccco3)c2=N)cc1,-18%,-3%,14µM*,i
CC(OC(=O)/C=C/c1ccccc1)C(=O)Nc1ccc2c(c1)OCCO2 (stereo not given),12%,6%,i,i
O=C(NCCc1ccccc1)c1nn(-c2ccccc2Cl)nc1CO,35µM*,/,i,i
C(=N\Nc1nc(N2CCCCCC2)nc(N2CCCCCC2)n1)/c1ccccc1,22µM*,-14%,i,i
Fc1ccc(CNc2ccn3nc(-c4ccccc4)cc3n2)cc1,18µM*,15%,?,?
Fc1c(F)c(F)c(CSc2nc3ccccc3[nH]2)c(F)c1F,11µM*,-11%,i,i
COc1cccc2sc(N3CCN(C(=O)C4COc5ccccc5O4)CC3)nc12 (stereo not given),?,20%,i,i
Cc1ccc(S(=O)(=O)Nc2ccc(C(=O)N3CCN(c4ccccc4O)CC3)cc2)cc1[N+](=O)[O-],-10%,0%,13µM*,i
OCCCCC#Cc1c(-c2ccsc2)sc2ccccc12,14µM*,-34%,i,i
Clc1ccccc1Nc1ncnc2c1nc1n2CCCCC1,18µM*,/,i,i
O=C(Nc1cccc(NC(=O)c2ccc(-c3ccc(Br)cc3)o2)c1)c1ccccc1,-6%,1%,i,i
CN1C2=N[C@H](c3ccc(Br)cc3)CC(=O)N2/C(=C\c2ccccc2)[C@@H]1c1ccccc1,/,/,i,/
Oc1ccc(C[C@H]2CN([C@@H](Cc3ccccc3)CN3CCCC3CN3C(=S)NC[C@@H]3Cc3ccccc3)C(=S)N2CC2CCCCC2)cc1 (stereo not given in full),27%,-34%,?,i
O=C(COC(=O)CCCN1C(=O)c2ccccc2C1=O)Nc1cc(Cl)cc(Cl)c1,15%,14%,i,i
CC(C)[C@H](NC(=O)OC(C)(C)C)C(=O)N1CCC(Oc2cccnc2)CC1,/,/,i,/
Cc1ccc(-c2nc3cc(Cl)ccc3o2)cc1NC(=O)COc1ccccc1C,/,-6%,/,/
CCN(CC)C(=O)CC[C@H]1CC[C@]2(CCCN(C(=O)c3ccccc3)C2)O1,/,/,i,/
O=C(Nc1ccc(Cl)c(Cl)c1)C1CCN(c2nnc(-n3cccc3)s2)CC1,/,/,i,/
CCC(C)Nc1nc(-c2cccc(OC)c2O)nc2ccccc12 (stereo not given),11µM*,-9%,i,i
Cc1ccc(NC(=O)COc2ccccc2)cc1Cl,?,-6%,i,i
SMILES,TDP43 rescue,aSyn yeast inh,FUS suppressor,Abeta yeast res
COc1cc(O)cc(O)c1C(=O)/C=C/c1ccccc1,12%,12%,i,i
Fc1ccc(-c2noc3ncnc(N4CCN(c5ccccc5)CC4)c23)cc1,25µM*,-8%,i,i
CCOc1ccccc1NC(=O)CSc1ccccc1,14µM*,3%,i,i
O=C(Nc1ccccc1Oc1ccccc1)c1ccccc1F,13µM*,-8%,i,i
Cc1cccc(C(C)Nc2ccc([N+](=O)[O-])cn2)c1 (stereo not given),18µM*,0%,i,i
COc1cccc(NC(=O)Cc2ccccc2)c1,-4%,-5%,i,i
O=C(O)Cc1ccc(NC(=S)Nc2cccc(Cl)c2Cl)cc1,-9%,12%,?,i
Cc1cccc(NC(=O)c2nc(S(C)(=O)=O)ncc2Cl)c1,20µM*,/,i,i
Cc1sc2ncnc(N3CCC(C(=O)Nc4cc(Cl)ccc4Cl)CC3)c2c1C,11µM*,-10%,i,i
Cc1cccc(NC(=O)C2C(c3ccccc3)C2(Cl)Cl)c1 (stereo not given),22µM*,-37%,i,i
CCN(c1ccccc1)c1nc(N)nc(C#N)n1,/,-14%,/,/
CCC(=O)N1CCc2cc(Br)c(S(=O)(=O)N3CCC(C(=O)NC(C)(C)C)CC3)cc21,/,/,i,/
CCOc1cccc(NC(=O)C2CC(=O)N(C)C(=Nc3ccc(OC)cc3)S2)c1 (stereo not given),22%,5%,i,i
O=c1[nH]cnc2c1ncn2[C@H]1C[C@H](O)[C@@H](CO)O1,/,0%,/,/
Cc1ccc(/C(N)=N/OC(=O)Cc2cccc3ccccc23)cc1,14µM*,-20%,i,i
COc1cccc(-n2c(SCc3ccccc3C)nc3c([nH]c4ccccc43)c2=O)c1,11%,?,i,i
Cc1ccc(CNS(=O)(=O)c2ccc3c(c2)CC(C)N3C(=O)C2CCC2)cc1 (stereo not given),-7%,/,i,i
CN(C)c1nc(Nc2ccc(Cl)cc2)nc(OCC#N)n1,11µM*,0%,i,i
O=[N+]([O-])c1nn(-c2ccc3c(c2)OCCO3)n(O)c1=NCCC1=CCCCC1,14µM*,-1%,i,i
O=C(c1ccc(F)cc1F)N1CCC(Oc2cccnc2)CC1,/,/,i,/
Cc1cc(-c2nc3ccccc3s2)ccc1N,18µM*,-17%,/,i
CN1OC[C@@H]2CN(Cc3cc(Cl)cc(Cl)c3)[C@H](c3cccc(Br)c3)C[C@@H]21,35µM*,-9%,i,i
Cc1cc(C)nc(NC(N)=NCCc2c[nH]c3ccccc23)n1,-10%[0.397 µM],0%,i,i
Cc1sc2ncnc(N3CCN(S(=O)(=O)c4ccccc4)CC3)c2c1C,18µM*,-3%,/,i
Cc1ccc(S(=O)(=O)N2CCN(c3ccnc(-c4cccs4)n3)CC2)cc1,/,1%,/,/
SMILES,TDP43 rescue,aSyn yeast inh,FUS suppressor,Abeta yeast res
O=C1c2ccccc2C(c2nnnn2Cc2ccccc2)N1CCOc1ccccc1 (stereo not given),11µM*,25µM*,i,i
Cc1ccc(SCC(=O)c2cc(C)c(O)c(C)c2)cc1,18µM*,-1%,i,i
COc1ccc(NC(=O)c2ccc(OC(=S)N(C)c3ccc(OC)cc3)cc2)cc1,-6%,-7%,i,i
CC(C)N(Cc1nc(-c2ccc(Cl)cc2)no1)C(=O)c1ccco1,35µM*,/,i,i
CC(Cc1cccs1)NC(=S)Nc1ccc(Cl)c(Cl)c1 (stereo not given),-17%[0.397 µM],0%,i,11µM*
Cc1ccc(Cc2c(-c3ccccc3)nc3c4ccccc4ccn23)cc1,14µM*,1%,?,i
N/C(=N\OC(=O)c1cccc2ccccc12)c1ccccn1,-42%,-46%,i,i
O=C(CNS(=O)(=O)c1cccs1)N1CCN(c2ncccn2)CC1,/,/,i,/
Cc1nc(C(=O)Nc2cc(Cl)ccc2Cl)nn1-c1cc(OC(C)C)c(Cl)cc1Cl,10%,5%,i,i
